Data reported in ChEMBL document CHEMBL3433997, “St. Jude Leishmania screening dataset” (2016).

Tests used:
Type in all cases: functional
[1] = molecular target: Solute carrier family 2, facilitated glucose transporter member 1 (Homo sapiens) (UniProt P11166); test: ST_JUDE_LEISH: Cytotoxicity at 2uM final concentration against transgenic Leishmania Mexicana promastigotes LmGLUT1 that are glucose transport deficient and complemented with the human glucose transporter GLUT1. Activity is measured by DNA content using SYBR green in vitro
Chain of Solute carrier family 2, facilitated glucose transporter member 1 (Homo sapiens) (P11166 whole entry): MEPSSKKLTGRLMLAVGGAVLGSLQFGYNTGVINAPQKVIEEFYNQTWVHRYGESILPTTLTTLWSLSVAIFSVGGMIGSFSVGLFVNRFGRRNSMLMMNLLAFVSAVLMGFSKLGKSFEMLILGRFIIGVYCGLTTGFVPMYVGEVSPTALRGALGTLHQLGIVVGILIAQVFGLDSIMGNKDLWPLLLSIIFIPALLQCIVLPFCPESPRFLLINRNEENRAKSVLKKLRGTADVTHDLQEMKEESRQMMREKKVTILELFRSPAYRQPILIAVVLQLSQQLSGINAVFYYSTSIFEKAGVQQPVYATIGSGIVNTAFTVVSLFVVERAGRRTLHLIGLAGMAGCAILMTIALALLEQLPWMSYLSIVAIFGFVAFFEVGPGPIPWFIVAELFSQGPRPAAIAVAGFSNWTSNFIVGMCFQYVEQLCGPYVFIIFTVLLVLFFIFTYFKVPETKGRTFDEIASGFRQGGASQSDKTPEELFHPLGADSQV

[2] = molecular target: Hexose transporter 1 (Plasmodium falciparum) (UniProt O97467); test: ST_JUDE_LEISH: Cytotoxicity at 2uM final concentration against transgenic Leishmania Mexicana promastigotes LmPfHT that are glucose transport deficient and complemented with the Plasmodium falciparum hexose transporter. Activity is measured by DNA content using SYBR green in vitro
[3] = molecular target: Glucose transporter (Leishmania mexicana) (UniProt O61059); test: ST_JUDE_LEISH: Cytotoxicity at 2uM final concentration against transgenic Leishmania Mexicana promastigotes LmGT2 that are glucose transport deficient and complemented with the L. Mexicana glucose transporter 2. Activity is measured by DNA content using SYBR green in vitro

Structure (SMILES)	inhibition [1]	inhibition [2]	inhibition [3]
Cc1cc(-c2ccc(NC(=O)N3CCc4cc(Cl)c(N5CCN(C)CC5)cc43)cc2)ccc1C#N	78.1%	77.2%	81.7%
CC(=O)N(C)c1cccc(C(=O)Nc2ccc(-c3cccc(-c4nc5cccc(C)c5[nH]4)c3)cc2)c1	2.19%	1.06%	-8.47%
CC(CCON1C(N)=NC(N)=NC1(C)C)c1ccc(Cl)c(Cl)c1 (stereo unspecified)	26.6%	41.4%	27.7%
Cn1ncc2c3c(CCN4CCC(NCc5ccc6c(c5)NC(=O)CO6)CC4)c(Cl)cnc3ccc21	1.41%	2.09%	-0.28%
CCC(=O)OC(CCN(CC)CC)(c1ccccc1)c1ccccc1	1.98%	1.16%	1.58%
CCN(CCCN1CCCCC1)c1nccc(Nc2ccc(Cl)cc2)n1	2.03%	0.37%	1.18%
CCc1c[nH]c2c(N3CCCS3(=O)=O)cc(C(=O)N[C@@H](Cc3ccccc3)[C@H](O)CNC3CCCCC3)cc12	-0.09%	2.13%	3.39%
CC1=C(C(=O)Nc2ccc(Cl)cc2)C(c2ccncc2)n2nc(C(F)(F)F)nc2N1 (stereo unspecified)	3.72%	2.96%	-2.29%
Nc1nc(N)c2c(ccc3c2ccn3C2C=CCCC2)n1 (stereo unspecified)	56.1%	71.8%	34.4%
Cn1cncc1C(=O)Nc1cccc(-c2cccc(-c3nc4ccccc4[nH]3)c2)c1	4.71%	4.74%	5.38%
O=C(C=Cc1ccc(Cl)c(Cl)c1)NCCCCCN1CCC(c2n[nH]c3ccccc23)CC1	1.5%	2.15%	1.44%
O=C(/C=C/c1ccc(Cl)c(Cl)c1)NCCCCCN1CCC(CCNC(=O)/C=C/c2cc(C(F)(F)F)ccc2F)CC1	-4.09%	-2.42%	2.28%
